D2 PAM-1 – HTS Assay for Positive Allosteric Modulators of the Human D2 Dopamine Receptor: Primary Screen for Potentiators | HEK293 T-REx D2, calcium flux, EC20 dopamine potentiation | hit rate 0.34% among 340,000 | potentiation, % at 10 µM | D(2) dopamine receptor (Homo sapiens), P14416;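 active means potentiation over 3 SD above the plate norm, cut at about 30% in these data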; further: 0% is about no effect
Target sequence (P14416 whole entry, looked up): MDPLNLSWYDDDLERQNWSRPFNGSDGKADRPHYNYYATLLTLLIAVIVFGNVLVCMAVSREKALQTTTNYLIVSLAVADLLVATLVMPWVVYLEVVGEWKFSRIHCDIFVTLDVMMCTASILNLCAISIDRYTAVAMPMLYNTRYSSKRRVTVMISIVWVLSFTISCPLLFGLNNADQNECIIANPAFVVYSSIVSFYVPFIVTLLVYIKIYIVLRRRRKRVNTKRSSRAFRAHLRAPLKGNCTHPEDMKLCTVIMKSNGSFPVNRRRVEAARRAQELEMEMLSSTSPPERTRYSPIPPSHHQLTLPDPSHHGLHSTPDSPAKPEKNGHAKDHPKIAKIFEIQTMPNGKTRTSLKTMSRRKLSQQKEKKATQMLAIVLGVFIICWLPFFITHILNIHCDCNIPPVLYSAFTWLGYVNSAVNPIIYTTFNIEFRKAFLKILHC
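Tetracycline-induced HEK293 T-REx cells force-coupled to calcium signalling expressed D2; compounds were pin-added after a 10 s baseline, read kinetically 180 s, then an EC20 dopamine challenge followed with a further 180 s calcium read.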
D2 ag-1 – HTS Assay for Allosteric Agonists of the Human D2 Dopamine Receptor: Primary Screen for Agonists | activation, % at 2 µM | hit rate 0.53% among 340,000 | D(2) dopamine receptor (Homo sapiens), P14416 | HEK293 T-REx D2 cells, calcium flux agonist mode;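 active means activation over 3 SD above normal in the single-dose calcium agonist read, cut at about 30% in these data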; further: 0% is about no effect
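In this primary screen, compounds producing a positive calcium signal within 180 s of addition to tetracycline-induced, force-coupled HEK293 Trex D2 cells are flagged; cells are dye-loaded with a no-wash calcium kit beforehand.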
D2 antag – HTS Assay for Allosteric Antagonists of the Human D2 Dopamine Receptor: Primary Screen for Antagonists; hit rate 2% among 340,000; D(2) dopamine receptor (Homo sapiens), P14416; AID 485344, 2010; HEK293 TREx D2 cells, calcium flux, dopamine EC80; inhibition, % at 10 µM; in the data active means inhibition above about 30%; inactive means below that, where a call was filed; further: 0% is about no effect
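Dopamine at EC80 is the agonist stimulus; test compounds precede it by 180 s. Calcium flux read kinetically in a force-coupled, inducible HEK293 T-REx D2 cell line.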
D2 PAM-2 – Beta-Arrestin HTS for Positive Allosteric Modulators of the Human D2 Dopamine Receptor: Potentiators. DiscoveRx D2 beta-arrestin cells, luminescence, 90 min; 100% = 57 uM dopamine signal. potentiation, % (test concentration not listed). hit rate 0.23% among 360,000. AID 624464, 2012; in the data active means potentiation above about 50%
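PathHunter beta-arrestin assay in DiscoveRx D2 cells. Compounds were added with an EC20 of dopamine (50 nM final) for 90 min at 37 deg C. Luminescence was read 1 h after detection reagent, with 57 uM dopamine as the EC100 control.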
D2 ag-2 – Beta-Arrestin HTS for Positive Allosteric Modulators of the Human D2 Dopamine Receptor: Agonists. D(2) dopamine receptor (Homo sapiens), P14416. DiscoveRx PathHunter D2 beta-arrestin, luminescence, 90 min; 100% = 57 uM dopamine signal. activation, % (no concentration beside the values). hit rate 0.084% among 360,000. AID 624465, 2012; in the data active means activation above about 40%
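DiscoveRx PathHunter D2 beta-arrestin cells (2,100/well) attached overnight, then compound-stimulated 90 min at 37 C in HBSS/10 mM HEPES/0.1% Tween-20 buffer; beta-galactosidase complementation read by luminescence after 1 h at ambient temperature. Dopamine 57 uM final (EC100) as control.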
* hit, by the source's call; ? = inconclusive; . = no result given; ! = repeats disagree. Hits are enriched below; roughly 2.4% of the tested compounds scored in any of these assays.

SMILES	D2 PAM-1	D2 ag-1	D2 antag	D2 PAM-2	D2 ag-2
CCN1C(=S)SC(=O)C1=C1C=C(C)N(Cc2ccco2)C(C)=C1	8	.	.	-15	-5
OC(CNCC1COc2ccccc2O1)COCc1cccs1 (stereo not drawn)	-35	0	31*	-14	-3
O=C(O)CCC(=O)c1ccc(C2CCCCCC2)cc1	.	.	.	6	-1
O=C1/C(=C/c2cccc3ccccc23)CCCc2ccccc21	59*	0	11	-8	-6
O=C(NCCN1CCOCC1)c1cccc(Cl)c1	-16	2	33*	-9	-3
O=C(C1CCC1)N1CCc2cc(S(=O)(=O)NCCN3CCN(c4ccccc4F)CC3)ccc21	-18	68*	53*	-4	?
COc1ccc(NC(=O)c2ccc(S(=O)(=O)N3CCCCCC3)cc2)c(OC)c1	6	-1	-8	-3	2
CS(=O)(=O)c1ccc(NCC2CCCO2)c([N+](=O)[O-])c1 (stereo not drawn)	125*	0	-1	-9	-5
Cc1nn(C(C)(C)C)c(OC(=O)c2c(F)cccc2F)c1Sc1ccccc1	11	-1	.	.	.
COc1cccc(S(=O)(=O)Nc2cccc(C(=O)N3CCOCC3)c2)c1	1	0	36*	-17	-4
O=C(Nc1c[nH]c(=O)[nH]c1=O)c1ccccc1Br	6	0	7	-3	-1
O=C(Nc1ccc(F)cc1)c1oc2ccccc2c1NC(=O)C1CCCCC1	-6	1	.	.	.
COc1ccc(C(=O)C2CCCN(C/C=C/c3ccccc3OC)C2)c(OC)c1 (stereo not drawn)	-22	-1	86*	-8	-2
Cc1c(NC(=O)CSCc2ccc(Br)cc2)c(=O)n(-c2ccccc2)n1C	-6	0	42*	-5	-4
COc1ccccc1NC(=O)CSc1ncc2c(n1)-c1ccccc1N(Cc1ccccc1C)S2(=O)=O	.	0	.	.	.
O=C(Cn1c(SCCOc2ccccc2)nc2ccccc21)N1CCOCC1	11	-1	.	.	.
COc1cccc(CNC(=O)COCc2cc(-c3ccc4c(c3)OCO4)on2)c1	-9	-1	.	.	.
COc1cccc(NC(=O)c2cc3c(-c4ccc(Cl)cc4)nn(C)c3s2)c1	10	-1	.	.	.
COc1ccc(N2CCN(C(=O)CCNS(=O)(=O)c3ccc(C)cc3)CC2)cc1	7	-1	12	0	-7
Cc1cc(C)cc(NC(=O)N2CCN(C(=O)c3nsc4ccccc34)CC2)c1	.	0	.	.	.
CC(C)(C)OC(=O)N1CCC(c2c(C(=O)NCC3CCN(C4CCCC4)C3)cnn2-c2ccccc2Cl)CC1 (stereo not drawn)	5	-1	46*	-9	0
COc1cccc(NC(=O)Cn2c(=O)n(C)c(=O)c3sc4c(c32)COC(C)(C)C4)c1	-11	0	43*	-5	-1
COC(=O)c1c(NC(=O)C(C)C)sc2c1C(C(=O)OC)CC2 (stereo not drawn)	47*	0	0	-7	-3
Cc1cccc(/C(N)=N/OC(=O)c2ccco2)c1	-4	0	1	56*	13
COc1ccc(-c2cnc(C)o2)cc1S(=O)(=O)Nc1ccc(C)c(F)c1	7	1	.	.	.
SMILES	D2 PAM-1	D2 ag-1	D2 antag	D2 PAM-2	D2 ag-2
COc1ccc(-c2csc(C)n2)cc1Br	-12	3	36*	-1	4
CCn1c(SCC(=O)c2[nH]c(C)c(C(C)=O)c2C)nnc1-c1cccs1	-8	0	99*	3	0
Cc1ccccc1NC(=O)CCCn1nc(C)c2c(C)n(-c3ccccc3)nc2c1=O	-3	0	-8	-8	3
Cn1c(=O)oc2cc(S(=O)(=O)NCCC(=O)NCCc3ccc(Cl)cc3)ccc21	-12	0	59*	-25	0
CCOC(=O)c1cc(C(C)(C)C)nc(SC)c1C#N	7	-1	-17	-16	-6
O=C(Nc1ccc2c(c1)OCO2)c1ccc2sc([C@@H]3O[C@H](CO)[C@H](O)[C@H](O)[C@H]3O)nc2c1	.	.	.	-10	-6
CCCCn1c(N)c(N(Cc2ccccc2OC)C(=O)c2ccc([N+](=O)[O-])s2)c(=O)[nH]c1=O	-1	0	-23	50*	?
CC1CCc2onc(C(=O)N3CCN(c4ccc(Cl)cc4)CC3)c2C1 (stereo not drawn)	-9	-1	.	.	.
Cc1ccc(NC(=O)CN2C(=O)c3ccccc3C2=O)nc1	-6	0	-8	-6	-7
Cc1cc(C)c(S(=O)(=O)N2CCN(C(=O)N(C)C)CC2)c(C)c1	32*	0	-5	-6	-1
Cc1ccc(S(=O)(=O)N2CCOCC2)cc1C(=O)Nc1ccccc1C(=O)O	16	1	.	.	.
O=C(Cn1ccc(=O)[nH]c1=O)c1ccc([N+](=O)[O-])o1	.	.	.	6	47*
Cn1c(=O)n(CCc2ccccc2)c(=O)c2c1nc1n2CCN1c1ccc(Cl)cc1	.	-1	.	.	.
Cc1ccc(CC(=O)O/N=C(\N)Cc2ccc([N+](=O)[O-])cc2)cc1	-6	-1	-16	12	7
COc1ccc(CCNC(=O)COC(=O)c2cccs2)cc1OC	14	-1	7	2	6
O=C(c1cnc(N2CCOCC2)c2ccccc12)N1CCN(c2ccccc2)CC1	7	3	.	.	.
Cc1cc(C)c(NC(=O)CN(C)S(=O)(=O)c2ccc3c(c2)n(C)c(=O)c(=O)n3C)c(C)c1	75*	0	8	1	-5
Cc1cccc(NC(=O)C(=O)NCCc2sc(-c3ccccc3)nc2C)c1C	3	1	.	.	.
COc1ccc(CCNC(=O)CCc2c(C)nc3cc(-c4ccccc4OC)nn3c2C)c(OC)c1	3	-1	.	.	.
CN(C)C(CNC(=S)Nc1cccc(Cl)c1)c1ccccc1 (stereo not drawn)	.	0	55*	-18	-6
CSc1cccc(CN2CCN(CCC(C)C)C(CCO)C2)c1 (stereo not drawn)	-16	1	59*	-23	0
CCOC(=O)/C=C/C(=O)Nc1ccc(S(=O)(=O)N2CCCCCC2)cc1	13	0	31*	-5	-3

Compound activity: PubChem BioAssay, National Center for Advancing Translational Sciences (NCATS)
